Assay in all cases: NCI-60 one-dose screen, 48 h (100 = growth as untreated, 0 = no growth, -100 = all killed)
One test relates to T-47D breast. The following applies: 10 µM unless noted.
A further test has as its system BT-549 breast. Conditions: 10 µM unless noted.
In the next test the test system is MDA-MB-435 melanoma. Conditions: 10 µM unless noted.
For another test, the system named is SW-620 colon. Conditions: 10 µM unless noted.
For a further test, the system named is MCF7 breast. Conditions: 10 µM unless noted.
In another test the test system is HCT-116 colon. Conditions: 10 µM unless noted.
For the next test, the system named is HCC-2998 colon. Conditions: 10 µM.
The subject of a further test is KM12 colon. The following applies: 10 µM unless noted.

About 83,000 compounds went through this panel and 20% of them were active in at least one assay; those are over-represented in the sample as a whole.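 Single-concentration screen, 48 h exposure, 96-well plates. Endpoint: percent growth. Below 10 = active.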 Unmarked numbers belong to inactive results. Calls of active or inactive are those of the source.

Turning to `CO[C@H]1C[C@@H]2CC[C@@H](C)[C@@](O)(O2)C(=O)C(=O)N2CCCC[C@H]2C(=O)O[C@H]([C@H](C)C[C@@H]2CC[C@@H](OP(C)(C)=O)[C@H](OC)C2)CC(=O)[C@H](C)/C=C(\C)[C@@H](O)[C@@H](OC)C(=O)[C@H](C)C[C@H](C)\C=C/C=C/C=C/1C`, the growth was 11.5% in the test with T-47D breast; 39.7% with BT-549 breast; 56.7% with MDA-MB-435 melanoma; 60.1% in the test with SW-620 colon; 30.5% in the test on MCF7 breast; 65.1% with HCT-116 colon. Moreover, the growth is 56.4% with HCC-2998 colon and 59.6% in the test with KM12 colon.
With `Cc1cc(-c2cc(O)ccc2Cl)cc2nnc(Nc3ccc(OCCN4CCCC4)cc3)nc12`, the growth in the test on T-47D breast is -47.8% (active); with BT-549 breast, -50.7% (active); with MDA-MB-435 melanoma it was -73.3% (active); in the test with SW-620 colon it was -74.8% (active); in the test with MCF7 breast, -54.4% (active); in the test with HCT-116 colon, -57.5% (active). For the same molecule, the growth in the test with HCC-2998 colon was -72.6% (active); with KM12 colon, -76.2% (active).
Take `Cc1ccc(F)c(NC(=O)Nc2ccc(-c3cccc4[nH]nc(N)c34)cc2)c1`: the growth is 1.25% (active) with T-47D breast; 29.2% in the test with BT-549 breast; 16.8% in the test with MDA-MB-435 melanoma; 14.9% with SW-620 colon; 2.81% (active) in the test on MCF7 breast; 6.9% (active) in the test with HCT-116 colon. Besides, the growth with HCC-2998 colon is -6.88% (active); in the test on KM12 colon it was 2.63% (active).
Regarding `COC(=O)[C@]12CC[C@@H](C)[C@H](C)[C@@H]1C1=CC[C@@H]3[C@@]4(C)C[C@@H](OC(=O)/C=C/c5ccccc5)[C@H](O)[C@@](C)(CO)[C@@H]4[C@H](O)C[C@@]3(C)[C@]1(C)CC2`, the growth is 13.2% in the test on T-47D breast; 34.4% in the test with BT-549 breast; 11.5% with MDA-MB-435 melanoma; -58.6% (active) in the test on SW-620 colon; 14.3% in the test on MCF7 breast; -56.4% (active) in the test on HCT-116 colon. The growth is -41.8% (active) in the test with HCC-2998 colon and -2.35% (active) with KM12 colon.
`Cc1nc(N)sc1-c1ccnc(Nc2ccc(N3CCOCC3)cc2)n1`: the growth in the test with T-47D breast is 29.8%; in the test on BT-549 breast, 17.3%; with MDA-MB-435 melanoma it was 67.2%; in the test on SW-620 colon it was 41.4%; with MCF7 breast, 27.2%; in the test on HCT-116 colon, 26.2%. The growth is 77.8% in the test with HCC-2998 colon and 23.7% in the test with KM12 colon.
As for `O=C(NOC[C@H](O)CO)c1ccc(F)c(F)c1Nc1ccc(I)cc1F`, the growth was 62.2% in the test on T-47D breast; 80.4% with BT-549 breast; 33% in the test with MDA-MB-435 melanoma; 18.5% in the test with SW-620 colon; 93.3% with MCF7 breast; 11.5% in the test on HCT-116 colon. Moreover, the values for the growth in the test with HCC-2998 colon and with KM12 colon were -15.9% (active) and 24.1%, respectively.
`CCCCOc1nc2cc(Cl)ccc2cc1/C=C/c1cc(/C=C/c2cc3ccc(Cl)cc3nc2OCCCC)n(-c2ccccc2)n1`: the growth in the test with T-47D breast was 65.7%; with BT-549 breast, 89.3%; in the test with MDA-MB-435 melanoma, 112%; in the test with SW-620 colon it was 105%; in the test on MCF7 breast, 94.5%; in the test with HCT-116 colon it was 85.3%. For the same molecule, the growth in the test on HCC-2998 colon was 102%; with KM12 colon it was 94.9%.
`COc1ccc(C2CC(=O)c3c(O)c(OC)c(OC)c(OC)c3O2)cc1O` (configuration not stated): the growth in the test with T-47D breast is 65.9%; in the test on BT-549 breast it was 64.6%; in the test with MDA-MB-435 melanoma, -46.9% (active); in the test on SW-620 colon, 20.2%; in the test on MCF7 breast, 24.8%; in the test with HCT-116 colon, 7.57% (active). The figures for the growth in the test with HCC-2998 colon and in the test with KM12 colon were 12.7% and 12.5%, respectively.
`C=CCCCC(=O)CCC(=O)OCC1O[C@@H](O[C@@H]2C(O)[C@@H](OC(C)=O)C(C)O[C@H]2O[C@H](CC=C)CCCCC)C(O)[C@@H](OC(=O)/C(C)=C/C)[C@@H]1OC(=O)/C=C/c1ccccc1` (some centres not stated): the growth with T-47D breast was -5.16% (active); in the test with BT-549 breast, 16.7%; in the test with MDA-MB-435 melanoma, 9.15% (active); with SW-620 colon it was 30.6%; in the test on MCF7 breast, 17.6%; with HCT-116 colon it was 13.7%. In addition, the figures for the growth in the test with HCC-2998 colon and with KM12 colon were 44.1% and 22.3%, respectively.
As for `O=C(NC1CCNCC1)c1[nH]ncc1NC(=O)c1c(Cl)cccc1Cl`, the growth in the test with T-47D breast is -3.82% (active); in the test on BT-549 breast it was 7.37% (active); in the test with MDA-MB-435 melanoma, -43.3% (active); in the test on SW-620 colon it was 6.16% (active); in the test on MCF7 breast, 3.78% (active); in the test on HCT-116 colon it was 4.77% (active). In addition, the growth in the test on HCC-2998 colon was -2.4% (active); in the test on KM12 colon, 8.2% (active).
`CCN(CCO)CCCOc1ccc2c(Nc3cc(CC(=O)Nc4cccc(F)c4)[nH]n3)ncnc2c1`: the growth is 19.6% in the test on T-47D breast; 54.7% in the test on BT-549 breast; 11.1% with MDA-MB-435 melanoma; 15.6% in the test with SW-620 colon; 6.03% (active) with MCF7 breast; 11.1% in the test with HCT-116 colon. Besides, the growth in the test with HCC-2998 colon was 4.66% (active); in the test on KM12 colon, 15.9%.
As to `COc1ccc2c(c1OC)C(=O)O[C@@H]2[C@H]1c2c(c(C#CC#Cc3ccc(F)c(F)c3)c3c(c2OC)OCO3)CCN1C`, the growth is 69.6% in the test with T-47D breast; 78.2% in the test with BT-549 breast; 89.7% with MDA-MB-435 melanoma; 104% with SW-620 colon; 94% in the test with MCF7 breast; 59.8% in the test with HCT-116 colon. The values for the growth with HCC-2998 colon and in the test with KM12 colon were 88.5% and 83%, respectively.
Regarding `COc1cc2nccc(Oc3ccc(NC(=O)C4(C(=O)Nc5ccc(F)cc5)CC4)cc3)c2cc1OC`, the growth in the test on T-47D breast is -14% (active); with BT-549 breast it was 32.8%; with MDA-MB-435 melanoma, 8.75% (active); in the test on SW-620 colon it was -27.3% (active); in the test on MCF7 breast, 15.6%; in the test with HCT-116 colon, 1.99% (active). For the same molecule, the growth in the test on HCC-2998 colon is 30.5%; in the test on KM12 colon, 7.5% (active).
On to `COc1cc2ncnc(Nc3ccc(F)c(Cl)c3)c2cc1NC(=O)/C=C/CN1CCCCC1`, for which the growth is -63% (active) with T-47D breast; -32.4% (active) in the test with BT-549 breast; -95.3% (active) in the test on MDA-MB-435 melanoma; -78.4% (active) with SW-620 colon; -53.7% (active) in the test on MCF7 breast; -78.5% (active) in the test on HCT-116 colon. Besides, the figures for the growth in the test with HCC-2998 colon and in the test on KM12 colon were -88% (active) and -83.8% (active), respectively.

Values taken from PubChem BioAssay (NCI).
